# Source: PubChem (The Scripps Research Institute Molecular Screening Center)
# SRC3 TRFRET art: TR-FRET artefact, counter-screen to PPARgamma/SRC-3 agonist assay. TR-FRET ratio at 8 µM. PPARgamma/SRC-3 format; stronger effect = higher value. hit rate 0.39% among 99,000; in the data active means TR-FRET ratio above about 2000
# PPARg SRC-2 ag: agonists of SRC-2 recruitment by human PPARgamma | PPARgamma LBD-SRC-2 recruitment, biochemical | P37231 | activation, % at 8 µM | hit rate 0.34% among 200,000 | AID 1032;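 further: 0% = vehicle and 100% = reference agonist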
# TR-FRET SRC-2 ct: TR-FRET artefact, counter-screen to PPARgamma/SRC-2 agonist assay; TR-FRET ratio at 8 µM; stronger effect = higher value; hit rate 0.4% among 200,000; in the data active means TR-FRET ratio above about 2000
# SRC1 TRFRET art: flags TR-FRET format artefacts in PPARgamma SRC-1 recruitment agonist screen | TR-FRET detection artefact counter-screen, emission ratio; stronger effect = higher value | TR-FRET ratio at 8 µM | hit rate 0.34% among 99,000; in the data active means TR-FRET ratio above about 2300
# PPARg SRC-1 ag: promotes SRC-1 coactivator recruitment by human PPARgamma; P37231; PPARgamma-SRC-1 coactivator recruitment biochemical assay; activation, % at 8 µM; hit rate 0.41% among 200,000; AID 631; in the data active means activation above about 19%;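 further: 0% = DMSO and 100% = reference agonist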
# PPARg SRC3 recr: PPARgamma-driven SRC-3 recruitment agonism | AID 731 | biochemical PPARgamma/SRC-3 coactivator recruitment assay | hit rate 0.26% among 200,000 | activation, % at 8 µM; in the data active means activation above about 23%;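 further: 0% = DMSO and 100% = reference agonist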
# PPARg SRC2 ag: human PPARgamma SRC-2 recruitment agonism, confirmation; shares compounds with PPARg SRC3 recr; biochemical SRC-2 recruitment by PPARgamma; activation, % at 8 µM; hit rate 52% among 790; AID 1297;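 further: 0% = vehicle alone and 100% = reference agonist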
# PPARg SRC1 ag: human PPARgamma SRC-1 recruitment agonism, confirmation; shares compounds with PPARg SRC3 recr; PPARgamma–SRC-1 coactivator recruitment biochemical assay; activation, % at 8 µM; hit rate 43% among 790; AID 1300; in the data active means activation above about 20%;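 further: 0% = vehicle wells and 100% = reference agonist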
# PPARg SRC3 ag: confirmation of agonists of SRC-3 recruitment by human PPARgamma; activation, % at 8 µM; hit rate 29% among 790; biochemical PPARgamma-SRC-3 coactivator recruitment, agonist mode; shares compounds with PPARg SRC3 recr; in the data active means activation above about 24%;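 further: 0% = vehicle wells and 100% = reference agonist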
# Active calls of the source: *; . = no result given. Sampled rows, rich in hits. Any-hit rate of the full collection: about 0.84%. Unless noted, no stated cut-off is given here; in the data, active means activation above about 22%; inactive means the rest.
SMILES,SRC3 TRFRET art,PPARg SRC-2 ag,TR-FRET SRC-2 ct,SRC1 TRFRET art,PPARg SRC-1 ag,PPARg SRC3 recr,PPARg SRC2 ag,PPARg SRC1 ag,PPARg SRC3 ag
NNc1nc2c(-c3ccc(Cl)cc3)nnn2c2ccccc12,1621,2,1573,1516,11,6,.,.,.
CC(C)(C)C(=O)NC1CCN(S(=O)(=O)c2ccc(C(F)(F)F)cc2)CC1,.,10,1591,.,0,-1,.,.,.
O=C(Nc1ccccc1F)c1ccc(-n2cncn2)nc1,.,23*,1617,.,1,10,6,5,3
COc1ccc(N2CCN(C(c3cccs3)C(C)NS(C)(=O)=O)CC2)cc1 (stereo not given),1620,5,1611,1718,12,5,.,.,.
O=c1oc(-c2ccco2)nc2c1cnn2-c1ccccc1,.,14,1579,.,20*,3,7,16,23
N#Cc1cc2c(nc1SCc1ccccc1)CCCCC2,.,35*,1973*,.,12,9,37*,33*,24*
COc1ccccc1Nc1nc2ccccc2[nH]1,.,8,1580,.,11,27*,8,7,4
CN(Cc1cccnc1)C(=O)CNC(=O)c1ccc(Cl)cc1Cl,1473,0,1603,1847,3,1,.,.,.
CC(=O)C1=C(O)C(=O)N(c2nccs2)C1c1ccccc1 (stereo not given),.,27*,1601,.,10,16,22*,16,13
Cc1nnc2c3ccccc3c(Cl)nn12,1436,-9,1452,1711,-6,1,.,.,.
Nc1ccc2c(c1)C(=O)C(=O)c1ccccc1-2,.,32*,1964,.,22*,29*,20,23*,12
CCOC(=O)Nc1ccccc1C(=O)Nc1cc(C)cc(C)c1,1456,4,1463,1754,-1,6,.,.,.
O=C(COc1ccccc1[N+](=O)[O-])Nc1ccc(N2CCN(C(=O)c3cccs3)CC2)cc1,1525,-1,1596,1623,8,6,.,.,.
CCCc1nc2ccc(NC(=O)NCCC(=O)OCC)cc2c(=O)n1Cc1cccc(Cl)c1,.,5,1646,.,6,0,.,.,.
CCc1cc2cc(C(=O)Nc3ccc(F)cc3)sc2s1,.,39*,2237*,.,15,21,25*,17,15
O=c1c2c(-c3cccs3)csc2ncn1-c1ccccc1,.,0,1481,.,-2,2,.,.,.
N#Cc1c(SCC(=O)O)nc(-c2ccccc2)c2c1CCCC2,.,11,1727,.,17,30*,14,11,9
CSc1nc(O)cc(=O)n1-c1ccc(F)cc1,1555,2,1375,1895,5,-3,.,.,.
CC(Nc1ccc(Br)cn1)c1cc(Cl)ccc1O (stereo not given),.,37*,1617,.,78*,52*,33*,51*,41*
COc1ccc(S(=O)(=O)Nc2ccc3c(c2)OCO3)cc1C,.,24*,1864,.,4,19,3,-3,0
CCCSc1nc2c(c(=O)[nH]c(=O)n2C)n1C,.,10,1609,.,21*,15,1,1,1
CC(C)OC(=O)CCCN1C(=O)c2ccc(N)cc2C1=O,.,23*,1654,.,9,13,1,3,-1
CCN(CC)c1ccc(NC(=O)c2ccccc2Br)cc1S(=O)(=O)Nc1ccccc1OC,1617,0,1301,1698,-7,-4,.,.,.
Cc1cc(C)n(-c2ccc(C(=O)OCC(=O)c3ccc(Br)s3)cc2)n1,.,28*,3035*,.,20*,36*,29*,22*,20
COc1cccc(C2C(C(=O)c3cc4cccc(OC)c4o3)=C(O)C(=O)N2c2cc(C)on2)c1OC (stereo not given),.,35*,2236*,.,33*,45*,41*,28*,26*
SMILES,SRC3 TRFRET art,PPARg SRC-2 ag,TR-FRET SRC-2 ct,SRC1 TRFRET art,PPARg SRC-1 ag,PPARg SRC3 recr,PPARg SRC2 ag,PPARg SRC1 ag,PPARg SRC3 ag
CC1(C)CC(=O)C2=C(C1)OC1=C(C2)C(=O)CC(C)(C)C1,1598,-8,1633,1798,6,3,.,.,.
CCOP(=O)(OCC)C(Nc1ccc(OC)cc1)c1ccco1 (stereo not given),1654,10,1697,1835,4,6,.,.,.
O=Nc1c(O)[nH]c2ccc(F)cc12,1717,5,1591,1901,3,7,.,.,.
Cc1ccc(-c2ccnc3nc(-n4cccc4)nn23)o1,1661,-3,1607,1967,8,3,.,.,.
O=C(C1=C(O)C(=O)N(Cc2ccco2)C1c1cccnc1)c1cc2ccccc2o1 (stereo not given),.,34*,2097*,.,33*,50*,21,15,14
Cc1cc(Br)c2nc3c(c(C(=O)O)c2c1)CCCCC3,4157*,98*,4070*,3214*,53*,50*,67*,43*,47*
CC(Oc1ccc(F)cc1)C(O)CCN(C)C (stereo not given),1642,2,1654,1909,14,3,.,.,.
CCCCC(C(=O)OCC)C(N)Cc1ccc(F)cc1 (stereo not given),1722,5,1718,1814,7,4,.,.,.
COc1ccccc1NS(=O)(=O)c1cccc(NC(=O)c2sc3ccccc3c2Cl)c1,2458*,17,2161*,2434*,22*,8,13,10,4
S=c1nc[nH]c2c1[nH]c1ccccc12,.,38*,2670*,.,29*,48*,15,5,11
O=C(NNC(=O)C1CCCN(S(=O)(=O)c2ccc3ccccc3c2)C1)C1CC1 (stereo not given),1855,-1,1447,1939,10,0,.,.,.
S=c1[nH]nc(-c2ccco2)n1-c1ccc(Cl)cc1,2067*,23*,1660,2279,16,18,18,9,11
[2H]c1c([2H])c([2H])c(C(=O)c2sc(N3CCCCCC3)nc2-c2ccccc2)c([2H])c1[2H],.,17,1896,.,13,28*,16,12,10
CSc1nnc(-c2ccccc2SC)o1,2050,20,1917,2301,22*,14,19,12,8
Clc1cccc(-c2ccc(C=Nc3ccc(N4CCOCC4)cc3)o2)c1,1975,26*,2011*,2263,28*,14,35*,25*,21
O=C(COC(=O)CSCc1ccccc1)NCc1ccccc1,1456,-3,1536,1600,-6,-3,.,.,.
Cn1c(N=Nc2ccc(N3CCOCC3)cc2)[n+](C)c2ccccc21,2227*,53*,2551*,2668*,43*,39*,22,18,17
CC1CN(c2ccccc2)CCN1Cc1nc(Cc2ccccc2)no1 (stereo not given),1554,0,1218,1666,-8,0,.,.,.
